GRIN3A LBD mod: binders of NR3A ligand-binding domain, primary screen, biophysical, differential scanning fluorimetry, uHTS | Glutamate receptor ionotropic, NMDA 3A (GRIN3A) ligand-binding domain | NR3A LBD differential scanning fluorimetry, Tm shift; 0% = protein alone, 100% = glycine-bound protein | Tm shift relative to glycine control, % at 25 µM | actives 2.5% (n = 340,000);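 active = melting temperature shift of at least 10% of the positive control shift, at one fixed dose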
rCAG binder: binders of r(CAG) RNA repeats, primary screen, biochemical, fluorescence. r(CAG) RNA repeat, TO-PRO-1 dye displacement fluorescence. inhibition, % at 3 µM. actives 1.3% (n = 370,000). AID 651821, 2012;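 active = inhibition above the plate cutoff, the mean of all test compounds on that plate plus 3 SD, cut at about 35% in these data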;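 also: higher means more dye released from RNA so lower well fluorescence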
NadD inh: inhibitors of S. aureus NadD, primary screen, biochemical, colorimetric, uHTS. Nicotinate-nucleotide adenylyltransferase NadD (Staphylococcus aureus N315). purified NadD enzyme, colorimetric absorbance read-out. inhibition, % at 20 µM. actives 0.78% (n = 360,000); in the data active = inhibition above about 26%
FAS-TE inh: FAS thioesterase domain inhibitors, primary screen, biochemical, fluorescence intensity, uHTS | Fatty acid synthase (Homo sapiens), P49327 | recombinant FAS-TE, OMFH fluorogenic substrate, fluorescence endpoint | inhibition, % at 15 µM | actives 0.67% (n = 360,000) | AID 602261, 2012;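 active = compounds whose normalised, plate-corrected inhibition of enzyme fluorescence in the single-dose primary screen is 50% or more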
Target sequence (P49327 whole entry, looked up, the tested form may be a part): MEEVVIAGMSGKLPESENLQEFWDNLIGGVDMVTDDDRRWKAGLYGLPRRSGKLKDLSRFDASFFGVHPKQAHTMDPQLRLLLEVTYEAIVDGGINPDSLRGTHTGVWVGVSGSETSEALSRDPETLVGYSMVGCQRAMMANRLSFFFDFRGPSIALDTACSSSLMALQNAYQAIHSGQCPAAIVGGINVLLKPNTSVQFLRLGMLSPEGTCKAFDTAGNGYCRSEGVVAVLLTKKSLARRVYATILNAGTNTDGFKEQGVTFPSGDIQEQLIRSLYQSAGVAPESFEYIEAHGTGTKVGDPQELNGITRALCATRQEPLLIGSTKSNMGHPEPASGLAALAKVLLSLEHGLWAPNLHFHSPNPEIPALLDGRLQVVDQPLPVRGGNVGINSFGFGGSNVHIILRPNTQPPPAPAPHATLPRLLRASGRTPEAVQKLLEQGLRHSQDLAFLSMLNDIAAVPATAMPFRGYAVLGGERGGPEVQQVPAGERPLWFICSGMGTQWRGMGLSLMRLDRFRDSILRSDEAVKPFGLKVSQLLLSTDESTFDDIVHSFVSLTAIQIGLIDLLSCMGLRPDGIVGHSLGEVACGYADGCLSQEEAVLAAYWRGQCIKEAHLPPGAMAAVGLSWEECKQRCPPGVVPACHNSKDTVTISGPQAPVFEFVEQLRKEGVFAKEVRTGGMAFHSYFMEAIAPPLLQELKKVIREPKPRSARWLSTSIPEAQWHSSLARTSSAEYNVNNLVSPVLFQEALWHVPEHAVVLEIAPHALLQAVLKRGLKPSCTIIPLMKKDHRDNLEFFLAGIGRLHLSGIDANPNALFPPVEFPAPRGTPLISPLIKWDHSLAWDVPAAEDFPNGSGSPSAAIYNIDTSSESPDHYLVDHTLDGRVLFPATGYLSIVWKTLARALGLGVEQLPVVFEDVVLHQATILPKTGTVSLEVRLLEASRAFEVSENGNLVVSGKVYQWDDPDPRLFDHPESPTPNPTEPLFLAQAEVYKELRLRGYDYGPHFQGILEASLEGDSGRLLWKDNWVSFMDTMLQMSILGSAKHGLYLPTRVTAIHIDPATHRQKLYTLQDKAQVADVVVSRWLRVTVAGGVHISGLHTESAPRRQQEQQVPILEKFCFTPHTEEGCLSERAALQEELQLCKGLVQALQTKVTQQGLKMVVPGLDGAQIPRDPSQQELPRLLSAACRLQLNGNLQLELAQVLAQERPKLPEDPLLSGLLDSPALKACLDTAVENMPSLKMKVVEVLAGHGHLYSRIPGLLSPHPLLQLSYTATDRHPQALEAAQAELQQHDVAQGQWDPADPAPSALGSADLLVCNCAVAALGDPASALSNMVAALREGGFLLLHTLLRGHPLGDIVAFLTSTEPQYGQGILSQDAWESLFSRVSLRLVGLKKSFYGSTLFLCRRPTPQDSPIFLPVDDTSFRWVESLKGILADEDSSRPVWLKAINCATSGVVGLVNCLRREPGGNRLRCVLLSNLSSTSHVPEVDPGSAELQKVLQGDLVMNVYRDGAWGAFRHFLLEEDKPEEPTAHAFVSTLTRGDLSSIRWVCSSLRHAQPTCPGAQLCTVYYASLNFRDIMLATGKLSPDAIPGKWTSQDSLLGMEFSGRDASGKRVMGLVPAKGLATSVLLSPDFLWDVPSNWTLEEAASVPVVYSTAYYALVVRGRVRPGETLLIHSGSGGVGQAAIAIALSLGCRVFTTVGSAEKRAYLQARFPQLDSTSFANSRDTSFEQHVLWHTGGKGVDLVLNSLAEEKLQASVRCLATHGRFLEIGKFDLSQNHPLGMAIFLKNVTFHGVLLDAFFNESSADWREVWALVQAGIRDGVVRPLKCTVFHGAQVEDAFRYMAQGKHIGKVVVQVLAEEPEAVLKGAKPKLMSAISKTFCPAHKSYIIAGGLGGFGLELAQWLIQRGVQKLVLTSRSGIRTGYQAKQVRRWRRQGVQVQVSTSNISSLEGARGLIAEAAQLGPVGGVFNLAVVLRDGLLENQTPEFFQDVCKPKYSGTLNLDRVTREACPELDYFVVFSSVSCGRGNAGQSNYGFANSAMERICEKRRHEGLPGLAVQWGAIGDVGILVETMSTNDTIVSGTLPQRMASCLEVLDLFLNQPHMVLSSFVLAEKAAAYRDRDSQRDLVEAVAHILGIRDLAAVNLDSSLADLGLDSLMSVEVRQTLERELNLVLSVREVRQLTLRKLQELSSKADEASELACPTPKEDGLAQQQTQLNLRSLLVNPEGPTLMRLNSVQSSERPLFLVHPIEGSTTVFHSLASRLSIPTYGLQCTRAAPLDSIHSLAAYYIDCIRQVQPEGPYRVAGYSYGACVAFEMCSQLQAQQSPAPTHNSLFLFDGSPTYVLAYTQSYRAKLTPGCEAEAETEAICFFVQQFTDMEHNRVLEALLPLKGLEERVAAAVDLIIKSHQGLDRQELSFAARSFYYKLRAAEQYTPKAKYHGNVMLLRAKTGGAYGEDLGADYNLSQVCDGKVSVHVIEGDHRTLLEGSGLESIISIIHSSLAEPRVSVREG
Of the large screens only hits and unclear results are named; the others gave an inactive call. The list is not random: actives were taken first. Their share in the collection is about 4.3%.

CC(=O)Nc1ccc(Nc2cc(C)c3ccccc3n2)cc1	GRIN3A LBD mod 13
COc1cccc(C=NNc2nc3ccccc3s2)c1OC	none
Cc1nc2ccc(NC(=O)c3ccco3)cc2s1	GRIN3A LBD mod 16.1
O=C1/C(=C/c2ccco2)CCc2ccccc21	GRIN3A LBD mod 14
O=c1[nH]c(S)c(/C=C2\C=Nc3ccccc32)s1	GRIN3A LBD mod 34
Cc1occc1-c1nnc(SCC(=O)N[C@@H]2CCc3ccccc32)n1-c1ccccc1	none (no result: GRIN3A LBD mod, NadD inh, FAS-TE inh)
CCOC(=O)c1cc2c(=O)n3ccccc3nc2n(CC2CCCO2)c1=NC(C)=O (stereo unspecified)	none
COc1ccc([C@@H]2[C@@H]3C(=O)N(C(C)(C)C)C(=O)[C@@H]3[C@]3(Cc4ccccc4)C(=O)N(c4ccc(C)cc4)C(=O)N23)cc1	none
CCOC(=O)c1cc2c(c(CSc3nc4ccccc4c(=O)n3Cc3ccco3)c1)OCOC2	none (no result: rCAG binder)
Cc1cc(N2CCCN(C)CC2)n2nc(C)nc2n1	none (no result: GRIN3A LBD mod, NadD inh, FAS-TE inh)
COC(=O)CN1C(=S)N(c2ccc(Cl)cc2)C(=O)C1CC(=O)Nc1ccc(Cl)cc1 (stereo unspecified)	GRIN3A LBD mod 20
Cc1cccc([C@@H]2[C@@H]3C(=O)N(Cc4ccccc4)C(=O)[C@@H]3[C@]3(Cc4ccccc4)C(=O)N(c4cccc(Cl)c4)C(=O)N23)c1	FAS-TE inh 81.6
COc1ccc(-c2cccc(NC(=O)c3ccco3)c2)nn1	GRIN3A LBD mod 42.7
CCCCOC(=O)c1ccc(NC(=O)/C=C/c2cccs2)cc1	GRIN3A LBD mod 19
CCOC(=O)[C@@H]1[C@H]2COc3ccccc3[C@H]2N2C(=O)N(c3cccc(Cl)c3)C(=O)[C@]12C	GRIN3A LBD mod 17
COc1ccc(CCN(C(=S)Nc2ccccc2)C2CC(=O)N(c3ccccc3)C2=O)cc1 (stereo unspecified)	GRIN3A LBD mod 17
Cc1ccc(C2CC(c3ccc(NS(C)(=O)=O)cc3)=NN2C(=O)c2ccco2)cc1 (stereo unspecified)	none
O=C(Nc1nc(-c2ccccn2)cs1)Nc1ccc(F)cc1F	GRIN3A LBD mod 14
O=C(N[C@H](Cc1ccccc1)C(=O)NCCCc1ccccc1)[C@H]1O[C@@H](n2ccc(=O)[nH]c2=O)[C@H](O)[C@@H]1O	none (no result: GRIN3A LBD mod, NadD inh, FAS-TE inh)
COc1ccc(-c2cc(C(=O)NN=Cc3cccn3C)[nH]n2)cc1	none (no result: GRIN3A LBD mod, NadD inh, FAS-TE inh)
O=C(NC1CCCCN(Cc2cccc(Cl)c2)C1=O)c1ccc(F)cc1 (stereo unspecified)	none (no result: GRIN3A LBD mod, NadD inh, FAS-TE inh)
COc1ccc(NC(=O)COc2cc(C)cc(C)c2)cc1S(=O)(=O)N1CCCCC1	GRIN3A LBD mod 24
Cc1ccc(C)c(C(=O)NCCN(C)C)c1	none
Cc1nc2ccc(NC(=O)c3cccc(S(=O)(=O)N(C)c4ccccc4)c3)cc2s1	GRIN3A LBD mod 18.1 (no result: rCAG binder)
Nc1[nH]c(C(=O)c2ccc(Br)cc2)c(-c2cccc3ccccc23)c1C(=O)NCCc1c[nH]c2ccccc12	none (no result: GRIN3A LBD mod, NadD inh, FAS-TE inh)
O=S(=O)(c1ccccc1)[C@@]1(c2ccccc2)C[C@@H]2ON=C(c3cccc(Br)c3)[C@@H]2C1	FAS-TE inh 55
Cc1cccc(NC(=O)Nc2nc3ncccn3c2-c2ccccc2)c1	none (no result: GRIN3A LBD mod, NadD inh, FAS-TE inh)
COC(=O)[C@]12C[C@H](CC(=O)NCCC(C)C)C(=O)N(Cc3ccco3)C1=C[C@H](C(C)C)O[C@@H]2C1CC1	none (no result: GRIN3A LBD mod, NadD inh, FAS-TE inh)
CC1NC(C)c2c(ccc3ccccc23)O1 (stereo unspecified)	none
CNC(=S)N(Cc1ccc2c(c1)OCO2)C1CC(=O)N(c2ccc(F)cc2)C1=O (stereo unspecified)	GRIN3A LBD mod 22
COc1cccc2sc(N(CCCN(C)C)C(=O)c3ccc(S(=O)(=O)N4CCc5ccccc5C4)cc3)nc12	none
COc1cc(/C=N/c2oc(-c3ccccc3)cc2C#N)ccc1O	GRIN3A LBD mod 33
Fc1ccc(Nc2ccnc(Nc3ccc(F)cc3)n2)cc1	GRIN3A LBD mod 55
CCOC(=O)[C@@]12CCCC=C1N(CCc1ccc(Cl)cc1)C(=O)[C@H]2CC(=O)NCCCCc1ccccc1	none (no result: GRIN3A LBD mod, NadD inh, FAS-TE inh)
COc1cccc(C(=O)Nc2nc(-c3ccc4c(c3)OCO4)cs2)c1	GRIN3A LBD mod 25
CN(C(=O)c1ccc(NC(=O)Cc2ccc(NC(=O)C3CCN(C(=O)CCc4ccccc4)CC3)cc2)cc1)C1CC1	none
C[C@@]12C(=O)N(Cc3ccccc3)CC(=O)N1[C@H]1c3cc(Cl)ccc3OC[C@@H]1[C@@H]2c1ccccc1	none
Cn1c(O)c(N=NC(=O)c2cc(-c3cccs3)nc3ccccc23)c2ccccc21	NadD inh 45.3
CCOc1ccc(C(=O)Nc2ccc(Cl)cn2)cc1Cl	GRIN3A LBD mod 25
O=C(Nc1ccc(Cl)cc1)Nc1nc(-c2ccccc2O)cs1	GRIN3A LBD mod 26.1
CCOc1ccc(NC(=O)C2=C(C)NC(=S)NC2c2ccc(O)c(OC)c2)cc1 (stereo unspecified)	GRIN3A LBD mod 13
Cc1c(Cc2ccccc2)c(=O)oc2cc(OCc3ccc(C(=O)O)cc3)ccc12	none
CC(=O)Nc1ccc(S(=O)(=O)Nc2cccc(-c3nc4cc(C)ccc4o3)c2)cc1	GRIN3A LBD mod 16
CC(=C1SC(=S)NC1=O)c1ccccc1	none
COc1ccccc1NC(=O)c1ccc(NC(=O)c2cc3c(s2)CCC3)cc1	GRIN3A LBD mod 30
O=C(Cc1ccccc1)NC1CCCCN(Cc2cccc(Cl)c2)C1=O (stereo unspecified)	none (no result: GRIN3A LBD mod, NadD inh, FAS-TE inh)
C(=N\Nc1nc2ccccc2s1)/c1cccs1	none
CN(C(=O)CSc1nc2ccccc2n1CCc1ccccc1)C1CCS(=O)(=O)C1 (stereo unspecified)	GRIN3A LBD mod 14
CC(=O)Nc1ccc(S(=O)(=O)N2CN(c3ccc(C)cc3)c3nc4ccccc4nc32)cc1	GRIN3A LBD mod 16
COc1ccc(-c2nnc(SCC(=O)/C(C#N)=C(\C)N)o2)cc1	GRIN3A LBD mod 13
Oc1cc2c(cc1C(c1ccc(Br)cc1)N1CCCC1)OCO2 (stereo unspecified)	GRIN3A LBD mod 29.2
CCn1c(SCC(=O)Nc2ccc3c(c2)OCO3)nnc1C1CC1	none
CCOC(=O)c1[nH]c2ccc(OC)cc2c1NC(=S)N1CCN(c2cccc(Cl)c2)CC1	GRIN3A LBD mod 13.3
C=CC[n+]1c(C)csc1Nc1ccc(C(=O)O)cc1	none
CCOc1ccccc1NC(=O)c1nnn(CC(=O)Nc2cc(C)cc(C)c2)c1N	GRIN3A LBD mod 13
C=CCn1c(SCC(=O)Nc2ccccc2-c2ccccc2)nc2cc(C(=O)O)ccc2c1=O	none
O=[N+]([O-])c1[nH]cnc1/C=C/c1ccccc1	GRIN3A LBD mod 22
Oc1ccc2c(c1)c1ccccc1c1ncccc21	GRIN3A LBD mod 31
CCCN1CC(=O)N2[C@H](C[C@@]3(n4ccc5ccccc54)c4ccccc4N(S(=O)(=O)c4ccccc4)[C@@H]23)C1=O	none (no result: GRIN3A LBD mod, NadD inh, FAS-TE inh)
CC(C)(C)c1ccc(S(=O)(=O)N2CCCC(C(=O)NCCN3CCC(Cc4ccccc4)CC3)C2)cc1 (stereo unspecified)	none (no result: GRIN3A LBD mod, NadD inh, FAS-TE inh)

High-throughput results: PubChem BioAssay, several laboratories
